Data published in PubChem BioAssay (NCATS).
Records with an inconclusive call do not appear. Where a call stands in place of a potency, no number is given. Active and inactive are the calls of the source. Unless noted, the call rests on the fitted dose curve.

Key:
[1] = qHTS for Inhibitors of the Functional Ribonucleoprotein Complex (vRNP) of Lassa (LASV) Arenavirus: LASV Primary Screen - GLuc reporter signal (AID 1347082; calls by dose curve; tested in HEK293 reporter line; further: nearly all actives have a fitted effect of over 60% in size); settings: LASV minigenome vRNP, Gaussia luciferase reporter; series mostly up to 57.5 µM
[2] = qHTS for Inhibitors of the Functional Ribonucleoprotein Complex (vRNP) of Lassa (LASV) Arenavirus: Viability assay - alamar blue signal for LASV Primary Screen (AID 1347083; calls by dose curve; tested in HEK293 reporter line; further: nearly all actives have a fitted effect of over 80% in size); settings: cell viability, alamar blue fluorescence (LASV minigenome counter-screen); series mostly up to 57.5 µM
[3] = qHTS for Inhibitors of the Functional Ribonucleoprotein Complex (vRNP) of Lymphocytic Choriomeningitis Arenaviruses (LCMV): Viability assay - alamar blue signal for LCMV Primary Screen (AID 1347085; calls by dose curve; tested in HEK293 reporter line; further: nearly all actives have a fitted effect of over 80% in size); settings: alamar blue viability counter-screen, LCMV vRNP screen cells; series mostly up to 57.5 µM
[4] = target: Nucleoprotein (Lymphocytic choriomeningitis virus (strain Armstrong)) (UniProt P09992); experiment: qHTS for Inhibitors of the Functional Ribonucleoprotein Complex (vRNP) of Lymphocytic Choriomeningitis Arenaviruses (LCMV): LCMV Primary Screen - GLuc reporter signal (AID 1347086); settings: LCMV minigenome vRNP cell assay, Gaussia luciferase reporter; series mostly up to 57.5 µM; further: nearly all actives have a fitted effect of over 70% in size
Sequence of Nucleoprotein (Lymphocytic choriomeningitis virus (strain Armstrong)) (P09992 whole entry, looked up): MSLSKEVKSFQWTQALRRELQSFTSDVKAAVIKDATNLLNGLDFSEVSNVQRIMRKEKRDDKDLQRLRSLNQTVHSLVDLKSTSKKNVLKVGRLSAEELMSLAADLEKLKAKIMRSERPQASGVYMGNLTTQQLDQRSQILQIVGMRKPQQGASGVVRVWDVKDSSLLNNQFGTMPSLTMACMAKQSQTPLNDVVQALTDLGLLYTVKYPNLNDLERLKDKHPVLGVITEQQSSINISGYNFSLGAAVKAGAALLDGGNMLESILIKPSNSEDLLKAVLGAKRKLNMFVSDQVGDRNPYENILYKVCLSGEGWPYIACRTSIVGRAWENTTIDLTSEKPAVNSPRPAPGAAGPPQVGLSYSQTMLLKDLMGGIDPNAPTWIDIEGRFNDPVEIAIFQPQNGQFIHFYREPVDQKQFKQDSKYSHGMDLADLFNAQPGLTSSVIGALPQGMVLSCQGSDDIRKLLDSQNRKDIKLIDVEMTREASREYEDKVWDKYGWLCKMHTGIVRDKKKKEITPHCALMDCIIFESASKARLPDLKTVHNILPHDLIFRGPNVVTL
Potency means the concentration at half of the fitted maximal effect.

Row | Structure (SMILES) | Potency [1] | Potency [2] | Potency [3] | Potency [4]
1 | CCCCCCC[C@@H](C/C=C/CCC(=O)N(C)C/C(=C/Cl)C/C(=C\C(=O)N1CC(OC)=CC1=O)OC)OC | inactive | inactive | inactive | inactive
2 | CCCCCC(C)O (stereo not given) | inactive | inactive | inactive | inactive
3 | CCC(=O)O[C@]1(C(=O)CO)CC[C@H]2[C@@H]3CCC4=CC(=O)CC[C@]4(C)[C@@H]3CC[C@@]21C | inactive | inactive | inactive | inactive
4 | C[N+]1([O-])[C@@H]2Cc3cc4c(cc3[C@@H]1Cc1cc3c(cc12)OCO3)OCO4 (stereo not given in full) | inactive | inactive | inactive | inactive
5 | CCCCc1nc2ccccc2[nH]1 | inactive | inactive | inactive | inactive
6 | Cn1cnc2c(ncn2[C@@H]2O[C@H](CO)[C@@H](O)[C@H]2O)c1=N | inactive | inactive | inactive | inactive
7 | CC(C)=CCC/C(C)=C/COc1c2occc2cc2ccc(=O)oc12 | inactive | inactive | inactive | inactive
8 | COc1cc2ccc(=O)oc2cc1O | inactive | inactive | inactive | inactive
9 | CCc1ccc(C=C2SC(=S)NC2=O)cc1 | inactive | inactive | inactive | inactive
10 | COc1ccc2[nH]c3c(c2c1)CCn1c-3nc2ccccc2c1=O | inactive | inactive | inactive | inactive
11 | O=C(Nc1nnc(-c2ccco2)o1)c1cc(-c2ccccc2)nc2ccccc12 | inactive | inactive | inactive | inactive
12 | COc1ccc(-c2oc3ccccc3c(=O)c2O)cc1 | inactive | inactive | inactive | inactive
13 | CC1OC(Oc2ccc3ccc(=O)oc3c2-c2c(O)ccc3cc(Oc4ccc5ccc(=O)oc5c4)c(=O)oc23)C(O)C(O)C1O (stereo not given) | inactive | inactive | inactive | inactive
14 | COc1cc2c(c(OC)c1OC)-c1c(cc3c(c1OC)OCO3)C1OC2[C@@H](C)[C@H]1C (stereo not given in full) | inactive | inactive | inactive | inactive
15 | CC1(C)C=Cc2c(c3ccccc3[nH]c2=O)O1 | inactive | inactive | inactive | inactive
16 | CC(C)CNC(=O)/C=C/C=C/CCCC/C=C/c1ccc2c(c1)OCO2 | inactive | inactive | inactive | inactive
17 | CC(C)=CCC/C(C)=C/Cc1c(O)ccc(C(=O)/C=C/c2ccc(O)cc2)c1O | inactive | inactive | inactive | inactive
18 | COc1cc2oc(=O)c3c4c(cc5ccc(c1CCN(C)C)c2c53)OCO4 | inactive | inactive | inactive | inactive
19 | Cn1c(-c2ccccc2)cc(=O)c2ccccc21 | inactive | inactive | inactive | inactive
20 | CC(C)(O)CC[C@@H](O)[C@](C)(O)C1CC[C@@]2(O)C3=CC(=O)[C@]4(O)C[C@@H](O)[C@@H](O)C[C@]4(C)C3CC[C@]12C (stereo not given in full) | inactive | inactive | inactive | inactive

Row | Structure (SMILES) | Potency [1] | Potency [2] | Potency [3] | Potency [4]
21 | COC1C(O)C(CO)OC1n1cnc2c(=O)[nH]c(N)nc21 (stereo not given) | inactive | inactive | inactive | inactive
22 | CCC/C=C/CO | inactive | inactive | inactive | inactive
23 | O=C(O)c1ccccc1Cc1ccccc1 | inactive | inactive | inactive | inactive
24 | CC(C)CCC[C@@H](C)[C@@H]1CC[C@H]2C3=CC=C4CC(O)CC[C@]4(C)[C@H]3CC[C@@]21C (stereo not given in full) | inactive | inactive | inactive | inactive
25 | CCCCCCCCCCCCCC[C@@H](O)[C@@H](O)[C@@H](N)CO | inactive | inactive | inactive | inactive
26 | CC(C)CNC(=O)/C=C/C=C/c1ccc2c(c1)OCO2 | inactive | inactive | inactive | inactive
27 | CCc1cnn2c(NCc3ccc[n+]([O-])c3)cc(N3CCCC[C@@H]3CCO)nc12 | 109 nM (active) | 38.5 nM (active) | 38.5 nM (active) | 48.5 nM (active)
28 | O=C(CNC(=O)c1ccccc1)c1ccccc1 | inactive | inactive | inactive | inactive
29 | CC(C)=CCC/C(C)=C/CC/C(C)=C/COc1ccc2ccc(=O)oc2c1 | inactive | inactive | inactive | inactive
30 | COc1c(O)cc2c(=O)oc3c(OC)c(O)cc4c(=O)oc1c2c34 | inactive | inactive | inactive | inactive
31 | C/C=C(\C)C(=O)O[C@H]1CC(C)=C2C(=O)C=C(C)C2[C@@H]2OC(=O)[C@@](C)(OC(=O)C=C(C)C)C21 (stereo not given in full) | inactive | inactive | inactive | inactive
32 | O=C(O)C1=CO[C@@H](O[C@@H]2O[C@H](CO)[C@H](O)[C@H](O)[C@H]2O)[C@@H]2C(CO)=CC[C@H]12 | inactive | inactive | inactive | inactive
33 | CC1OC(OC2C(CO)OC(OCC3OC(OC(=O)[C@@]45CCC(C)(C)C[C@@H]4C4=CC[C@@H]6[C@@]7(C)CCC(OC8OCC(O)C(O)C8OC8OC(C)C(O)C(O)C8O)[C@@](C)(CO)C7CC[C@@]6(C)[C@]4(C)CC5)C(O)C(O)C3O)C(O)C2O)C(O)C(O)C1O (stereo not given in full) | inactive | inactive | inactive | inactive
34 | CC1=C[C@H](O)CC(C)(C)[C@H]1/C=C/C(C)=C/C=C/C(C)=C/C=C/C=C(C)/C=C/C=C(C)/C=C/C1=C(C)C[C@@H](O)CC1(C)C | inactive | inactive | inactive | inactive
35 | CC(C)(OC1OC(CO)C(O)C(O)C1O)[C@H]1Oc2ccc3ccc(=O)oc3c2[C@H]1O (stereo not given in full) | inactive | inactive | inactive | inactive
36 | COC(=O)C1C(O)CC2CCC1N2C (stereo not given) | inactive | inactive | inactive | inactive
37 | O=C(/C=C/c1ccc(O)c(O)c1)O[C@@H]1C[C@](O)(C(=O)O)C[C@@H](O)[C@H]1O | inactive | inactive | inactive | inactive
38 | Cc1cc(=O)c2c(O)c(O)ccc2o1 | inactive | inactive | inactive | inactive
39 | CCCCCOC(=O)CCC | inactive | inactive | inactive | inactive
40 | CSc1c(Cl)c(Cl)c(Cl)c(Cl)c1Cl | inactive | inactive | inactive | inactive

Row | Structure (SMILES) | Potency [1] | Potency [2] | Potency [3] | Potency [4]
41 | O=C1NC2C(=CC(O)C(O)C2O)c2cc3c(c(O)c21)OCO3 (stereo not given) | inactive | inactive | inactive | inactive
42 | C/C(=N/N=C(\C)c1ccccc1O)c1ccccc1O | inactive | inactive | inactive | inactive
43 | CO[C@H]1C[C@H](O[C@H]2[C@H](C)O[C@@H](O[C@@H]3/C(C)=C/C[C@@H]4C[C@@H](C[C@]5(C=C[C@H](C)[C@@H](C6CCCCC6)O5)O4)OC(=O)[C@@H]4C=C(C)[C@@H](O)[C@H]5OC/C(=C\C=C\[C@@H]3C)[C@]54O)C[C@@H]2OC)O[C@@H](C)[C@@H]1O | inactive | inactive | inactive | inactive
44 | CC(C)CC(=O)[C@@H](O)Cc1ccc(O)cc1 | inactive | inactive | inactive | inactive
45 | C[C@H]1C[C@H]2[C@@H]3CCC4=CC(=O)C=C[C@]4(C)[C@@H]3C(=O)C[C@]2(C)[C@@]1(O)C(=O)CO | inactive | inactive | inactive | inactive
46 | COc1cc2oc(=O)ccc2cc1O | inactive | inactive | inactive | inactive
47 | COc1cc(C)cc(O)c1 | inactive | inactive | inactive | inactive
48 | COc1cc2c(c(OC)c1CC=C(C)C)C[C@H](c1ccc(O)cc1O)CO2 | inactive | inactive | inactive | inactive
49 | COC(C)(C)[C@@H](O)COc1c2ccoc2cc2oc(=O)ccc12 | inactive | inactive | inactive | inactive
50 | COC(=O)c1cc(O)cc(OC)c1C(=O)c1c(O)cc(C)cc1O | inactive | inactive | inactive | inactive
51 | CN1c2c(nc(N)[nH]c2=O)NCC1CNc1ccc(C(=O)NC(CCC(=O)O)C(=O)O)cc1 (stereo not given) | inactive | inactive | inactive | inactive
52 | COc1cc(-c2ccccc2)nc2ccccc12 | inactive | inactive | inactive | inactive
53 | CC1(C)C2CC1[C@@](C)(O)[C@H](O)C2 (stereo not given in full) | inactive | inactive | inactive | inactive
54 | COc1ccc2c(=O)c(-c3ccc(OC)c(OC)c3)coc2c1 | inactive | inactive | inactive | inactive
55 | NCc1ccccc1 | inactive | inactive | inactive | inactive
56 | CC1(C)OC1COc1c2occc2cc2ccc(=O)oc12 (stereo not given) | inactive | inactive | inactive | inactive
57 | COc1ccc(CCNC(=O)/C=C\c2ccccc2)cc1OC | inactive | inactive | inactive | inactive
58 | CC/C=C\CC/C=C/CO | inactive | inactive | inactive | inactive
59 | COc1cc(C(=O)O)cc(OC)c1OC | inactive | inactive | inactive | inactive
60 | CC(C)C(O)(C(=O)OC[C@@H]1CC[N+]2([O-])CCCC12)C(C)O (stereo not given in full) | inactive | inactive | inactive | inactive
